Laboratory results taken from PubChem BioAssay AID2058 (Sanford-Burnham Center for Chemical Genomics, 2009).
About 150 (0.052%) of roughly 290,000 compounds were called active. What follows is part of a selection rich in actives, with near analogues and random picks from the rest. Potency and affinity values are given separately. A number with no mark means an inactive call.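 Rule for the calls: active = inhibition of at least 50% with at least 30 cells and total cytoplasm GFP at most 10,000,000; inconclusive = under 30 cells or total GFP of 10,000,000 plus; inactive = the rest.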

target: G-protein coupled receptor 35 (Homo sapiens) (UniProt Q9HC97); test: GPR35 antagonists blocking zaprinast-driven arrestin recruitment, primary screen, imaging, U2OS, beta-arrestin-GFP, zaprinast agonist (AID 2058); conditions: U2OS GPR35 beta-arrestin-GFP translocation imaging, zaprinast antagonism; at 10 µM; hits give high values
Sequence (Q9HC97 whole entry, looked up): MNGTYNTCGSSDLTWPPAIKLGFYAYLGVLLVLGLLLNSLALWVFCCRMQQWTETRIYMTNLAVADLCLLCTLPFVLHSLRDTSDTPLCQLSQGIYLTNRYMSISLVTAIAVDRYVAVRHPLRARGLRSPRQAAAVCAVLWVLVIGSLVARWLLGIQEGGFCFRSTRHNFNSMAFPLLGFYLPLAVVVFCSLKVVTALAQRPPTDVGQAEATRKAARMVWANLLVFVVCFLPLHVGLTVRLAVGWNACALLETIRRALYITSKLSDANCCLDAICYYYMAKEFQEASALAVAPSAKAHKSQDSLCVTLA

First: CCC(=O)c1c[nH]c(C(=O)NCCc2ccccn2)c1
Second: N#Cc1cccc(NC(=O)NCCc2c[nH]c3ccccc23)c1
The inhibition of the first is lower: -8% for the first, -5.4% for the second.

Going from `O=C(OCc1cc(Cl)ccc1OC(F)F)c1ccc([N+](=O)[O-])o1` to `CCC(C(=O)O)n1nc(-c2ccccc2)c2cc(Cl)ccc21` (stereo not given), the inhibition falls from 8.7% to -3.2%.

First: CCCCC1=CC2=CC(=O)C(C)(OC(=O)CC)C(=O)C2=CN1C(CO)CO (stereo not given)
Second: CCCCC[C@H]1CN(CCCC)C(=O)[C@@H]1CC(=O)NCc1ccc(OC)cc1
The inhibition of the first is lower: -6.6% for the first, 8.5% for the second.

Going from `CC(C)NCCOCCOc1ccccc1F` to `CCOc1ccccc1/C=N/NC(=O)c1c(C)nc2ccc(Br)cn12`, the inhibition falls from 12.6% to 10.2%.

First: Cc1cc(C)c(S(=O)(=O)N2CCCOC2CNC(=O)C(=O)NCc2cccs2)c(C)c1 (stereo not given)
Second: CCC1CCCCN1S(=O)(=O)c1ccc(NC(=O)c2ccncc2)cc1 (stereo not given)
The inhibition of the first is higher: -5.9% for the first, -21.5% for the second.

First: COc1ccccc1NC(=O)Cn1c(=O)n(C)c(=O)c2sc3c(c21)COC(C)(C)C3
Second: CCOC(=O)CN1CC23C=CC(O2)C(C(=O)NCc2ccccc2OC)C3C1=O (stereo not given)
The inhibition of the first is lower: 5.9% for the first, 13.9% for the second.

Compared with `CC(/C=C1\SC(=O)N(CC(=O)Nc2ccc(O)cc2)C1=O)=C\c1ccccc1`, `CC(/C=C1\SC(=S)N(CCC(=O)Nc2ccc(O)cc2)C1=O)=C\c1ccccc1` is higher in inhibition: -6.3% for the first, 0.1% for the second.

First: CC(=O)c1ccc(NC(=O)CCCN2C(=O)/C(=C/C(C)=C/c3ccccc3)SC2=S)cc1
Second: CC(/C=C1\SC(=O)N(CCCC(=O)O)C1=O)=C\c1ccccc1
The inhibition of the first is higher: 19.4% for the first, -14.5% for the second.

First: CC(=O)N(Cc1cc2c(C)cc(C)cc2[nH]c1=O)C1CCCCC1
Second: Cc1ccc(C(=O)N(CC(=O)NC2CCCC2)c2ccccc2C)s1
The inhibition of the first is lower: 1.4% for the first, 4.4% for the second.

Going from `O=C(Nc1ccccc1)C1=C[C@@H](c2csc3ccccc23)C[C@@H](OCc2ccc(CO)cc2)O1` to `Cc1ccc(-c2cccc(C(=O)NCCc3ccccc3)n2)c2ccccc12`, the inhibition rises from -24.8% to -3.7%.

Going from `CC(=O)Nc1sc(/C(C#N)=C\c2cccc(Cl)c2)nc1-c1ccc(C)cc1` to `CC(=O)Nc1sc(N/N=C/c2ccc(C)cc2)nc1-c1ccc(C)cc1`, the inhibition falls from 18.1% to -2.6%.

Compared with `CC(=O)Nc1sc(N/N=C\c2ccc(O)cc2)nc1-c1cccs1`, `CC(=O)Nc1ccc(C(=O)/C=C/c2ccco2)cc1` is higher in inhibition: -8.9% for the first, -4.1% for the second.

First: CCN(CC)c1ccc(/C=C(\C#N)c2ccccn2)cc1
Second: CN(C(=O)c1ccc2ccccc2c1)c1ccccn1
The inhibition of the first is higher: 15.1% for the first, 13.4% for the second.

Going from `CC1Cc2ccccc2N1C(=O)CSc1nc(-c2ccccc2)cs1` (stereo not given) to `O=C(Nc1nc(-c2cccc([N+](=O)[O-])c2)cs1)C(c1ccccc1)c1ccccc1`, the inhibition rises from -14.5% to 0.8%.

First: COC(=O)c1cc(OC)c(OC)cc1N1C(=O)CCCC1=O
Second: COc1ccc(S(=O)(=O)N2CCN(c3ccccn3)CC2)cc1OC
The inhibition of the first is higher: 8.7% for the first, 2.6% for the second.

Compared with `Cc1ccc(C)c2c1[nH]c1ccccc12`, `CC(=O)N1CCc2[nH]c3ccccc3c2C1` is lower in inhibition: 15.5% for the first, 4.9% for the second.

Going from `Cc1noc(C)c1C(=O)OCC(=O)c1c(N)n(CC(C)C)c(=O)n(C)c1=O` to `CC(C)Cn1c(N)c(C(=O)COC(=O)/C=C/c2cccs2)c(=O)n(C)c1=O`, the inhibition rises from -3.5% to 12.1%.

Compared with `Cc1ccccc1N1CCN(C2CCCN(C(=O)c3ccc(Cl)s3)C2)CC1` (stereo not given), `COc1ccc(N2CCN(C(=O)C(=O)c3cn(CC(=O)N4CCCCCC4)c4ccccc34)CC2)cc1` is higher in inhibition: 0.1% for the first, 2.6% for the second.

Going from `CCOC(=O)/C=C(C)\C=C\c1c[nH]c2ccccc12` to `O=C(/C=C/c1c[nH]c2ccccc12)c1ccccc1`, the inhibition falls from -3.8% to -6.3%.

Compared with `Cc1ccccc1Cn1c2ccccc2c2cnn(CC(=O)NCCCN3CCN(C)CC3)c(=O)c21`, `Cn1cc(CN2CCC(n3nccc3NC(=O)c3ccccc3Cl)CC2)cn1` is lower in inhibition: -6.2% for the first, -15.2% for the second.

Going from `O=S(=O)(Nc1nc2ccccc2nc1Cl)c1ccc(Cl)cc1` to `O=S(=O)(Nc1nc2ccccc2nc1-[n+]1ccccc1)c1ccc(Cl)cc1`, the inhibition rises from -9.2% to -1.7%.

Compared with `O=C(Nc1ccc(Cl)cn1)c1ccc(Oc2ccccc2)cc1`, `CCOc1ccc(NC(=O)C(C)Oc2ccccc2C(=O)Nc2cccc(Cl)c2Cl)cc1` (stereo not given) is higher in inhibition: 0.8% for the first, 12.3% for the second.

First: CCOC(=O)CCCSc1nc2sc3c(c2c(=O)[nH]1)CCC3
Second: O=c1[nH]c(CN2CCCC2)nc2sc3c(c12)CCC3
The inhibition of the first is higher: 1.8% for the first, 0.2% for the second.

First: CCc1nnc(NS(=O)(=O)c2ccc(NC(=S)NC(=O)/C=C/c3ccc(F)cc3)cc2)s1
Second: CCc1nnc(NS(=O)(=O)c2ccc(NC(=S)NC(=O)/C=C/c3ccccc3)cc2)s1
The inhibition of the first is higher: 11.3% for the first, -2.9% for the second.

Compared with `CCc1ccc(/C=C2/SC(=S)N(CCC(=O)Nc3cccnc3)C2=O)cc1`, `S=c1nc(-c2ccccc2)n(Cc2cccnc2)c2c1CCCC2` is higher in inhibition: -11.4% for the first, 14.8% for the second.

Going from `COC(=O)CSc1nc2ccc(NC(=O)c3ccccc3C(=O)N3CCOCC3)cc2s1` to `O=C(O)c1ccc(CSc2nc3ccc(NC(=O)c4ccccc4C(=O)O)cc3s2)cc1`, the inhibition rises from -10.4% to -3.4%.

Going from `CC(C)c1ccc[n+](-c2nc([O-])sc2C=O)c1` to `COC(=O)c1cccc(NC(=O)c2nn(C(C)C)c(=O)c3ccccc23)c1`, the inhibition rises from -8.7% to 25.1%.

Compared with `Cc1ccc(NC(=O)COc2ccccc2C(=O)Nc2ccccc2)cc1Cl`, `O=C(Nc1cccc(-c2cn3ccccc3n2)c1)c1cc2ccccc2oc1=O` is higher in inhibition: -17.7% for the first, -3.4% for the second.

First: Cc1csc2c(N3CCC(C(=O)O)CC3)ncnc12
Second: Cc1nc(N2CCC(C)CC2)c2c(C)c(C(=O)Nc3ccc(C)c(F)c3)sc2n1
The inhibition of the first is lower: -2.1% for the first, 24.7% for the second.

Going from `O=C(Nc1ccnn1C1CCN(Cc2ccc(OC(F)F)cc2)CC1)C1CCCC1` to `Cc1ccc(CNC(=S)NC2CCCCC2)cc1`, the inhibition falls from 9.2% to -8.5%.

First: CC(C(=O)NCc1ccco1)n1nc(-c2ccccc2)c2cc(Cl)ccc21 (stereo not given)
Second: O=C1CC(c2ccccc2)N1c1ccccc1 (stereo not given)
The inhibition of the first is lower: 7.1% for the first, 8.1% for the second.

Going from `C=CCC(O)(CC=C)CNC(=O)C1CCC(=O)N(CCCc2ccccc2)C1` (stereo not given) to `COC(=O)CN1C(=O)[C@H]2[C@@H](c3ccc(C)o3)N3C(=O)CN(CC4CC4)C(=O)[C@@]3(Cc3ccccc3)[C@H]2C1=O`, the inhibition rises from 1.6% to 5.1%.

Compared with `CC(=O)N1CC=C2C(C#N)=C(N)C(C#N)(C#N)C(C)C2C1` (stereo not given), `CN1CC=C2C(C#N)=C(N)C(C#N)(C#N)[C@H](c3cccs3)[C@H]2C1` is higher in inhibition: 13.2% for the first, 39.8% for the second.

Compared with `COc1cc(C2C3CN(C)CC=C3C(C#N)=C(N)C2(C#N)C#N)ccc1OC(C)C` (stereo not given), `COc1cc([C@@H]2[C@H]3CN(C)CC=C3C(C#N)=C(N)C2(C#N)C#N)cc2c1OCO2` is higher in inhibition: 16.1% for the first, 48.3% for the second.

First: CCCCn1c(=N)n(CC(=O)c2ccc(OC)cc2)c2ccccc21
Second: COc1ccc2cc3cc(C(=O)N4CCN(c5ccccc5)CC4)oc3nc2c1
The inhibition of the first is lower: -0.5% for the first, 6% for the second.

Going from `CCC(=O)Nc1ccc(C(=O)NNC(=O)c2ccc(C)cc2)cc1` to `O=C(/C=C\c1ccco1)c1ccc(NC(=O)c2ccco2)cc1`, the inhibition rises from 9.3% to 15.5%.

First: O=C(Nc1ccc(S(=O)(=O)Nc2ccccc2)cc1)c1ccc(CN2CCOCC2)cc1
Second: CCS(=O)(=O)c1ncc(Cl)c(C(=O)Nc2ccc(S(=O)(=O)N3CCC(C)CC3)cc2)n1
The inhibition of the first is lower: -0.3% for the first, 27.7% for the second.

First: COc1cc(CN2CCCC(C)C2)ccc1OCc1ccccc1 (stereo not given)
Second: COc1ccc(C2SCCN2C(=S)Nc2ccc(F)cc2)cc1 (stereo not given)
The inhibition of the first is higher: 9.5% for the first, -0.3% for the second.

Going from `CC1=C(C(=O)Nc2ccc(Cl)cc2C(=O)N2CCC(C(N)=O)CC2)SCCO1` to `CCOC(=O)N1CCN(C(=O)COC(=O)c2ccc(O)cc2O)CC1`, the inhibition falls from 16.5% to -5.5%.

Going from `Cc1nc(N2CCCCC2)c2c(C)c(C(=O)Nc3cccc(C(F)(F)F)c3)sc2n1` to `Cc1nc(N2CCC(C)CC2)c2c(C)c(C(=O)Nc3ccc(C(F)(F)F)cc3)sc2n1`, the inhibition rises from 14.1% to 25.3%.

Going from `Cc1c(C(=O)Nc2ccc3c(c2)OCCO3)sc2ncnc(N3CCCCC3C)c12` (stereo not given) to `COc1ccc2nc3oc(C(=O)N4CCN(c5cccc(C(F)(F)F)c5)CC4)cc3cc2c1`, the inhibition rises from 1.3% to 8.6%.

Compared with `COc1cc(/C=C2\C(=N)N3N=C(S(C)(=O)=O)SC3=NC2=O)cc(OC)c1OCCOc1ccccc1C`, `C=CCn1c(SCC(=O)Nc2ccc(Cl)cn2)nnc1C1CC1` is lower in inhibition: 3.6% for the first, -2.5% for the second.

For `CC(=C\c1ccccc1)/C=C1/SC(=O)N(CCCC(=O)Nc2ccc(C(=O)O)cc2)C1=O`, the inhibition was 108% (active).
`CC(/C=C1\SC(=S)N(CCCC(=O)Nc2ccc(C(=O)O)cc2)C1=O)=C\c1ccccc1` was tested, and the inhibition was 114% (active).
For `CCN(CC)c1ccc(/C=C(\C#N)c2nc(-c3cccs3)c(NC(C)=O)s2)cc1`, the inhibition was 70.6% (active).
`CC(=O)N1C=Cc2c(c(C)c3c([nH]c4ccccc43)c2C)C1` was tested, and the inhibition was 71.5% (active).
With `O=S(=O)(Nc1cc2nc3ccccc3nc2n1Cc1ccccc1)c1ccc(Cl)cc1` the inhibition was 85.4% (active).
With `CN1CC=C2C(C#N)=C(N)C(C#N)(C#N)[C@H](c3cccc(Cl)c3)C2C1` (stereo not given in full) the inhibition was 101% (active).
